# Source: PubChem
# Hits are enriched below; roughly 1.5% of the tested compounds scored in any of these assays.
# Tb PFK block: inhibitors of T. brucei phosphofructokinase; 330,000 compounds, 0.17% hits; AID 485367; T. brucei PFK, ADP-Glo luminescence; O15648; Potency, µM (highest dose often 57.5 µM), for inactives: at the top dose activity, negative = inhibition, hits mostly inhibitors;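 also: potency is read from the fitted curve at half-maximal effect; 0% = uninhibited 1x PFK enzyme wells and -100% = no-enzyme wells; nearly all actives have a fitted effect of over 60% in size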
# Target sequence (O15648 whole entry, looked up): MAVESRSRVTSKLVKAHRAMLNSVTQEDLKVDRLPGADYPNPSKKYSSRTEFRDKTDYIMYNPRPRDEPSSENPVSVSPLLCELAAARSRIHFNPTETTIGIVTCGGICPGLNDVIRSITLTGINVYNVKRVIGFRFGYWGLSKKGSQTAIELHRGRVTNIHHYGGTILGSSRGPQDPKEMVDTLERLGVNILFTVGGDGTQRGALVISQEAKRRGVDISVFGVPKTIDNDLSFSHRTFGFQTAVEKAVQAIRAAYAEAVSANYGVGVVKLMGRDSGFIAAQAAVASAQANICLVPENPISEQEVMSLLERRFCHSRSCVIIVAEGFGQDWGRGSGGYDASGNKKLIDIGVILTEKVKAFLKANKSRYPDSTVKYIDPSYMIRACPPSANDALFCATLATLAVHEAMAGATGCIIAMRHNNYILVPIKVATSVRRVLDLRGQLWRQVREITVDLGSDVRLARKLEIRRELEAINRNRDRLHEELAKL
#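 PFK 1.25 nM, F6P 0.5 mM, ATP 0.1 mM, 0.1 M TEA pH 8.0, 5 mM MgCl2, 0.01% Tween20, 0.1% BSA; 45 min RT. ADP-Glo readout. qHTS titration up to 57 uM; curves fitted, compounds curve-classed.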
# PGK inhibitor: inhibitors of T. brucei phosphoglycerate kinase. P07378. PGK/GAPDH coupled, Kinase-Glo luminescence, 60 min. Potency, µM (top dose mostly 57.5 µM), inactives show top-dose activity change, negative = inhibition, actives largely listed as inhibitors. AID 602233. 380,000 compounds, 0.043% hits; also: potency is read from the fitted curve at half-maximal effect; nearly all actives have a fitted effect of over 60% in size
#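 Recombinant glycosomal PGK reaction used 1,3-bisphosphoglycerate generated in-well by GAPDH (100nM final) in 100mM TEA pH 7.6, 5mM MgCl2, 0.01% Tween-20. After 60 minutes at room temperature, ATP was read by Kinase-Glo Plus luminescence end-point.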
# FEN1 inhibitor: blocks human flap endonuclease 1; P39748; Recombinant FEN1 flap cleavage, fluorescence, 15 min; Potency, µM (titrated, usually from 114 µM), for the others: at the highest dose activity change, negative = inhibition, usual class: inhibitors; 390,000 compounds, 0.35% hits; also: potency is read from the fitted curve at half-maximal effect; nearly all actives have a fitted effect of over 65% in size
#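 Concentration–response screening of FEN1 (10 nM): 15 min compound preincubation at room temperature, reaction started with 50 nM substrate and read at 0 and 15 min. Corrected, normalized data were fitted by a four-parameter Hill equation.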
# PI5P4Ka inh: inhibitors of human PI5P4K alpha; P48426; PI5P4Kalpha enzyme, ADP-Glo luminescence, 60 min; hits give low values; max response, %; 330,000 compounds, 1.2% hits; AID 652105; active = max response of -50% or lower; inconclusive = between -30% and -50%; inactive = -30% or higher; also: value at the top dose of about 77 µM
#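 qHTS, 1536-well: enzyme/substrate mix, compound by pin tool, 5 microM ATP final; RT 60 min; ADP-Glo reagents 1 (45 min) then 2 (30 min); luminescence.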
# TDP1 inh: TDP1 (human) enzyme inhibition; Q9NUW8; recombinant TDP1, AlphaScreen DNA substrate cleavage; Potency, µM (top dose mostly 130 µM), for inactives: at the top dose activity change, negative = inhibition, usual class: inhibitors; 350,000 compounds, 0.28% hits; AID 485290; also: potency is read from the fitted curve at half-maximal effect; nearly all actives have a fitted effect of over 40% in size
#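 Here, a 5' biotin and 3' phosphotyrosine-FITC DNA oligonucleotide reports Tdp1 activity: intact substrate bridges AlphaScreen beads, while cleavage leaves a 3' phosphate and drops signal. All incubations at room temperature.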
# WRN helicase inh: blocks human WRN helicase; WRN helicase unwinding, fluorescent forked duplex, kinetic; Potency, µM (series often up to 114 µM), for inactives: top-dose activity change, negative = inhibition, actives largely listed as inhibitors; 360,000 compounds, 0.46% hits; also: potency is read from the fitted curve at half-maximal effect; nearly all actives have a fitted effect of over 55% in size
#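 Screening of the MLSMR collection measured strand separation of a quenched forked DNA duplex (100 nM) by 20 nM WRN with 2 mM ATP, all final. Compounds were preincubated with enzyme 15 min at room temperature.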
# The depositor's hits bear a star; i = inactive; ? = inconclusive; · = no result given; [ ] = another dose, or the depositor's remark. Unless noted, calls follow the shape of the dose curve; as a rule, active = well fitted curve in the direction sought with a large enough effect; inconclusive = small, poorly fitted or top-dose-only effect, or another doubt; inactive = no such curve, though single readings can be large; an effect the other way counts as inactive or inconclusive. Unless noted, % is scaled to controls: 0 for no effect and ±100 for the full control effect.
SMILES,Tb PFK block,PGK inhibitor,FEN1 inhibitor,PI5P4Ka inh,TDP1 inh,WRN helicase inh
Cc1cc2c(s1)c1cnn(Cc3ccc(C(F)(F)F)cc3)c(=O)c1n2C,·,·,·,·,-4.4%,·
CCCCN=Cc1c(C)[nH]n(-c2ccccc2)c1=S,-8.7%,-1.2%,0.9%,-4.3,8.9%,9.8%
COc1ccc(CC(=O)NCC(c2cccs2)S(=O)(=O)c2ccc(Cl)cc2)cc1 (centres undefined),·,3.16µM*,-20.6%,·,?,·
CCOC(=O)c1cc(-c2ccc(OC)cc2)nn1-c1ccccc1C(=O)O,-2.0%,?,16.8%,-17.7,7.94µM*,-15.6%
CC(=O)Nc1ccc(S(=O)(=O)Nc2cccc(-n3cnnn3)c2)cc1,1.7%,i,-5.3%,0.3,3.3%,-6.4%
C=C1NN(C(C)C(=O)O)C(=O)N1c1ccc(OCc2ccccc2)cc1 (centres undefined),·,·,15.9%,·,·,·
CCc1oc(C(=O)O)cc1COC,-15.4%,-19.6%,1.1%,7.3,56.2µM*,-22.4%[57.1 µM]
CCN(C)c1ccc(/C=N\n2nnnc2N)cc1,-5.1%,5.7%,0.2%,-4.9,50.1µM*,-16.8%
CC1=C(C(=O)OCc2ccccc2)C(c2ccccc2Cl)NC(=O)N1CCCC(=O)O (centres undefined),2.2%,0.0%,-1.1%,-73.0*,·,-3.3%
O=CNc1cc(-c2cccc(O)c2)cn2c(-c3ccc(F)cc3)cnc12,·,·,·,-72.3*,·,-15.5%
CSc1nsc2nc(=O)c(/C=C3\C(C)=Nc4ccc(C)cc43)c(N)n12,8.8%,-0.2%,-23.4%,-68.2*,6.2%,?
C=CC[n+]1ccc(/C=C2\C=Cc3cc(C)ccc3N2CC)c2ccccc21,-24.4%,?,?,?,9.9%,39.8µM*
COc1ccc2c(c1)CCc1c-2nc2ccccc2c1N1CCOCC1,0.2%,-0.9%,50.1µM*,-8.9,·,-18.5%
COc1ccc(-c2cc(NC=O)c3ncc(-c4cc(OC)c(OC)c(OC)c4)n3c2)cc1,·,·,·,?,·,79.4µM*
COC1=C(N)C(=O)c2nc(C)ccc2C1=O,·,-29.0%,?,-4.3,·,-32.6%
Cc1nc(CSc2ccc(Cl)cc2)cc(N2CCOCC2)n1,-1.5%,-6.1%,-0.3%,5.4,3.1%,-34.4%
C[C@H](CO)N1C[C@H](C)[C@@H](CN(C)S(C)(=O)=O)Oc2c(NC(=O)C3CC3)cccc2C1=O,0.0%,-6.9%,-2.7%,0.5,0.5%,4.1%
O=C1NC(=Nc2cccc(O)c2)S/C1=C\c1cccnc1,-0.4%,-9.0%,20.1%,-60.2*,-2.5%,-16.3%
OCc1ccccc1SSc1ccccc1CO,·,-7.8%,?,-18.5,·,14.1µM*
COc1ccc(CCn2c(C)nc3ccccc3c2=O)cc1OC,6.9%,2.1%,17.7%,0.6,-2.4%,3.7%
COc1cc2c(NC3CCN(C)CC3)nc(N3CCCN(C)CC3)nc2cc1OCCN(C)C,·,·,25.1µM*,·,·,·
COc1cc2c(NC3CCN(C)CC3)nc(N3CCCN(C)CC3)nc2cc1OCc1ccccc1,·,·,22.4µM*,·,·,·
Cc1ccc(/C=N/n2cnc3sc4c(c3c2=O)CCCC4)o1,-3.2%,-11.0%,-7.2%,·,2.1%,-12.6%
O=C(O)CC(CC(=O)O)c1ccc2c(c1)OCO2,·,·,-12.2%,·,·,·
CC(=O)OCC1=C(C(=O)OC(C)(C)C)N2C(=O)[C@@H](NC(=O)Cc3ccccc3)[C@H]2SC1,·,-1.3%,?,-51.0*,·,-28.2%
SMILES,Tb PFK block,PGK inhibitor,FEN1 inhibitor,PI5P4Ka inh,TDP1 inh,WRN helicase inh
CC(C)S(=O)(=O)C1=NSC2=NC(=O)/C(=C\c3ccc(OC(=O)c4ccco4)cc3)C(=N)N21,-9.8%,i,-4.1%,-76.1*,2.7%,-22.2%
C#CCOc1c(/C=C\c2nc(O)c([N+](=O)[O-])c(=O)[nH]2)cc(Br)cc1OC,-2.4%,3.5%,?,-67.9*,·,-1.0%[11.6 µM]
COc1ccc(C2N(Cc3ccccc3)C(=O)c3ccccc3N2C)cc1COc1ccc(NC(C)=O)cc1 (centres undefined),·,·,·,·,-10.4%,·
O=C(N/N=C/c1ccco1)c1cccc(N2Cc3ccccc3C2)c1,-0.9%,-2.1%,?,-88.4*,·,-20.0%[11.6 µM]
COc1cc2c(cc1[N+](=O)[O-])-c1ccc([N+](=O)[O-])cc1C2=NNC(N)=S,·,-4.9%,·,-58.6*,·,-26.3%
CC(C)CC1C(C#N)=C(N)Oc2n[nH]c(-c3ccccc3)c21 (centres undefined),-5.6%,8.8%,-1.6%,-56.9*,7.3%,-14.1%
Cc1c(N2C(=O)c3ccc4c5c(ccc(c35)C2=O)CC4)c(=O)n(-c2ccccc2)n1C,?,?,50.1µM*,-63.6*,17.8µM*,?
CCCCCCCCCCCCCCCCCCNc1ccn(C2OC(COP(=O)(O)OCC3OC(n4cc(F)c(=O)[nH]c4=O)CC3O)C(O)C2O)c(=O)n1 (centres undefined),·,?,?,-69.4*,·,39.8µM*
CCOC(=O)c1c(/N=C/c2cccc([N+](=O)[O-])c2O)sc(C)c1C,0.3%,-0.6%,-3.2%,-68.6*,0.0%,-23.8%
COc1ccco1,·,·,·,·,6.2%,·
O=C(CCCl)Nc1cccc2cccnc12,·,·,22.0%,·,-0.1%,·
C=CCc1cccc2cc(C(=O)Nc3ccc(F)cc3)c(=O)oc12,3.2%,-2.1%,-8.9%,-4.7,3.2%,6.8%
Cc1cc(C=O)c(C)n1-c1cccc(C(=O)O)c1,-12.4%,-4.6%,1.8%,-4.8,5.01µM*,-15.2%[11.6 µM]
CCOC(=O)C1=C(C)N(CCCCCC(=O)O)C(=O)NC1c1ccc(Cl)cc1 (centres undefined),-1.8%,-3.1%,-3.1%,-7.2,·,0.1%
NNC(=O)c1ccc(CSc2n[nH]c(=O)[nH]c2=O)cc1,?,-0.1%,-0.2%,-1.6,44.7µM*,-3.7%
CCOc1ccc(/C=C/C(=O)c2cc(Br)ccc(=O)c2O)cc1,-6.3%,-10.5%,44.7µM*,?,10.5%,?
CN1C(=O)/C(=C/c2coc3ccc(O)cc3c2=O)SC1=S,9.3%,-5.1%,-19.7%,-1.4,2.6%,-5.6%
Cc1cc(SCC(=O)N/N=C/c2ccc(O)c(O)c2)nc2ccccc12,0.5%,-5.9%,?,?,·,79.4µM*
CC(=O)c1nnn(-c2nc(C#N)nc(N3CCOCC3)n2)c1C,·,·,?,·,2.3%,·
